Consider 43 sequences from paper PMC7819943, “Rice protein-binding microarrays: a tool to detect cis-acting elements near promoter regions in rice”.

In all, about 39,000 sequences were measured (“fluorescence intensity (a.u.)”: median about 4,300, highest 2% from about 39,000 on). For the sample, the highest values were picked, then their nearest neighbours and some sequences at random.

The target of this assay is T1, OsSMF1 (Oryza sativa, UniProt Q6ZLB0 1-436).
T1 sequence: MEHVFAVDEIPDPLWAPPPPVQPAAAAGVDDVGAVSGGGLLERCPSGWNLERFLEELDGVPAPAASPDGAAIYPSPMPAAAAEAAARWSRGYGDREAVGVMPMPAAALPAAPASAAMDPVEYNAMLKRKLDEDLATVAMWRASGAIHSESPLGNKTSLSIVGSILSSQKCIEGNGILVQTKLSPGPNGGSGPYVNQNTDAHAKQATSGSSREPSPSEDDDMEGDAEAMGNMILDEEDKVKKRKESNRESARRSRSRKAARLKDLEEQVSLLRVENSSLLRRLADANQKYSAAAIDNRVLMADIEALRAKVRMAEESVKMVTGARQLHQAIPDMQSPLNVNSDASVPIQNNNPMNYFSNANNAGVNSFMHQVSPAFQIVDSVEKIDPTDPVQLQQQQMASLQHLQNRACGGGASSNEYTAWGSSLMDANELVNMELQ
The assay can be described thus: protein-binding microarray (RPBM); PBS, 2% BSA, 51.3 ng/ul salmon testes DNA, 50 uM zinc acetate, 200 nM TF, 25 C, 1 h; high values mean tight binding. The note with it: protein: recombinant; tags: N-terminal polyhistidine and DsRed monomer fusion (pET32a); chain copies: 2; label: CyDye5-dUTP incorporated in the synthesized complementary strand; 3' TTTTT single-stranded linker to array surface; dsDNA, one strand shown. Summed up:
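Per-feature fluorescence intensity (arbitrary units), read on an Axon 4000B scanner, is the binding signal. Transcription factors carrying an N-terminal polyhistidine tag and DsRed fusion were expressed in E. coli BL21-CodonPlus and purified on Ni–NTA. A custom Agilent array, made double-stranded by primer extension with Cy5-dUTP and blocked with 2% BSA, was incubated with 200 nM protein in PBS, 2% BSA, salmon testes DNA and 50 µM zinc acetate at 25 °C for 1 h and then washed.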
For “GAGAGATCGTACACGAGTCATTTCAACTCGGACAATTTGCCGGAGTCACCTAGTGCAG”, the binding signal was 3180 fluorescence intensity (a.u.). The same measure for “ACAGATACAATGAGCGAGCGTTTGGTGTAATATGTGACAGCGGAGTCACCTAGTGCAG”: 43600 fluorescence intensity (a.u.); for “AAACATAACAATATTTTCAACATAAAACAAATAATGTTATCGGAGTCACCTAGTGCAG”: 3530 fluorescence intensity (a.u.).

For the sequence “ACCCACGCACTCACTGACGATGCAATGCGGCCATATGCTACGGAGTCACCTAGTGCAG”, the binding signal was 3240 fluorescence intensity (a.u.).

“TTCGGCGCAAATTTCTAATCATGATGTAATATAATTAGCTCGGAGTCACCTAGTGCAG”: the binding signal is 3270 fluorescence intensity (a.u.).

Regarding “AAATCAGGAAATGAAAAGCTAGGGTTTTAGGTATTGTAATCGGAGTCACCTAGTGCAG”, the binding signal was 40800 fluorescence intensity (a.u.). The value for “AAACTGGCAAACGCGTCACATGAGTTTTACCTACCAATGTCGGAGTCACCTAGTGCAG” was 3230 fluorescence intensity (a.u.); that for “CGGGAGGGGAGGGGAATGGATGTGGGGAGGAGAGAGACTGCGGAGTCACCTAGTGCAG” was 4600 fluorescence intensity (a.u.). For “TGGAGGCGACGTGGCGGTCGTTGACTCGTTGTGTGCTCGACGGAGTCACCTAGTGCAG”, the binding signal was 7090 fluorescence intensity (a.u.). The value for “TAACAAATAACCTTAAGTCCTTAACAAATAATAAGTGCACCGGAGTCACCTAGTGCAG” was 3190 fluorescence intensity (a.u.); that for “TGGTGATATCAATAGGATTGGAAGAGATTTGTCAGCCTATCGGAGTCACCTAGTGCAG” was 3450 fluorescence intensity (a.u.). Regarding “CCGAAGGAGTACGTGCCAAGTCGGCCCATCAGGCCCACGTCGGAGTCACCTAGTGCAG”, the binding signal is 4010 fluorescence intensity (a.u.). For “GTAGACGAAGACCTGGCAAGTCCTTGGGCTTAAATCTCACCGGAGTCACCTAGTGCAG”, the binding signal was 17800 fluorescence intensity (a.u.). The value for “AGAGGTTCAAACTGTATATGTTCTAGACCATTCACAAGCTCGGAGTCACCTAGTGCAG” was 64100 fluorescence intensity (a.u.); that for “CTTGTGGCCCATTAATGGCTCGCGTCGGCCTAATTTTGTGCGGAGTCACCTAGTGCAG” was 4450 fluorescence intensity (a.u.). Regarding “CTTCTTCTTGTGATGCTTATATATGACTATGTATGTAGTGCGGAGTCACCTAGTGCAG”, the binding signal is 3940 fluorescence intensity (a.u.). For “CCGAGTCAATACTGCCACGTAGCGCGCCACGTCAGCGAAACGGAGTCACCTAGTGCAG”, the binding signal is 26300 fluorescence intensity (a.u.). Turning to “TCCCAATTGACTAGAGGATGCTTCAGAGATGAAAACATGGCGGAGTCACCTAGTGCAG”, the binding signal is 3190 fluorescence intensity (a.u.). Turning to “TTCACTCGAGGAGGCGGCGGAGGCAGTCCACGTCAGCAACCGGAGTCACCTAGTGCAG”, the binding signal was 39000 fluorescence intensity (a.u.). Regarding “GATCAATCATCCTTGTTCACAAGGCTGCCTGACATGGATGCGGAGTCACCTAGTGCAG”, the binding signal was 3730 fluorescence intensity (a.u.). The same measure for “ACATTGACTCAGCCACCACGTCACCTAAAATCGGGAACAGCGGAGTCACCTAGTGCAG”: 13000 fluorescence intensity (a.u.).

Take “AGCAGGAGAAGGGACCGAGAGAAGAGTCGCAGAGAGAGAGCGGAGTCACCTAGTGCAG”: the binding signal is 3660 fluorescence intensity (a.u.). The value for “CAAGGGAGGAGGGAGAAAGAAAAGGATGGGAGATTTGCTCCGGAGTCACCTAGTGCAG” was 3290 fluorescence intensity (a.u.); that for “ATCTCCATCGCTGGCGACGGCGAGCATCGCATCGCATCGCCGGAGTCACCTAGTGCAG” was 3150 fluorescence intensity (a.u.); that for “CCAGGTCACATTCACATCTCTCTTTACCAAAGCTAAGCCACGGAGTCACCTAGTGCAG” was 48100 fluorescence intensity (a.u.). “TCCGAACATCCGCGTGTCTGCTTCTGCGCCAGCCCGAGCCCGGAGTCACCTAGTGCAG”: the binding signal was 44300 fluorescence intensity (a.u.).

In the case of “CACAACCACAAGGTTGTCATTACCTCTATCATCGGTGTAACGGAGTCACCTAGTGCAG”, the binding signal was 3380 fluorescence intensity (a.u.). With “AAATGTAGTTGTAAAATCCACAAAATAGTCTAGTCAGAAGCGGAGTCACCTAGTGCAG”, the binding signal is 3340 fluorescence intensity (a.u.). On to “GCGGCTTCTCGCCGGCGGCGACCACCACCCGTCACCCACCCGGAGTCACCTAGTGCAG”, for which the binding signal was 3380 fluorescence intensity (a.u.). The value for “TAGAATTTCTCTTCATATAATGCTACGTCATTGCTATATACGGAGTCACCTAGTGCAG” was 10300 fluorescence intensity (a.u.); that for “AGTGCTTTATCACACAGAATCAATACCCAAGAAGCATATGCGGAGTCACCTAGTGCAG” was 41000 fluorescence intensity (a.u.).

Consider “CTCGATCACACACGGTGTCACAGTCACAGGTGCATTGACGCGGAGTCACCTAGTGCAG”, for which the binding signal is 7140 fluorescence intensity (a.u.). Consider “TACTGTAGCACCACATTGTCAATCATGGCGCAATTATGCTCGGAGTCACCTAGTGCAG”, for which the binding signal is 12900 fluorescence intensity (a.u.). As to “CGCACTCAGCTTGTTCCTCTAACTGTACACAGTGGTACTTCGGAGTCACCTAGTGCAG”, the binding signal was 26500 fluorescence intensity (a.u.). The value for “CGCTCCTCGCCGCCTTGAACCTCACAGCGAAACCTGATCACGGAGTCACCTAGTGCAG” was 3270 fluorescence intensity (a.u.); that for “GAAGGCGGCGGGGTGGCGAAGTGGCGAGGAGGAGACGGGGCGGAGTCACCTAGTGCAG” was 4910 fluorescence intensity (a.u.); that for “TAGTTCTGAAGTCTGAAATCCTTGCGGTCCTTCACCGCCTCGGAGTCACCTAGTGCAG” was 55000 fluorescence intensity (a.u.).

In the case of “GGATTAATTAGTCTCAAAAGATTCGTCTCGCGGTTTCCAGCGGAGTCACCTAGTGCAG”, the binding signal was 29400 fluorescence intensity (a.u.). With “GATTCATTTAACAATTATATGAATGTGGGAAATGCTAGAACGGAGTCACCTAGTGCAG”, the binding signal was 44400 fluorescence intensity (a.u.). The value for “AGCTGGACAAGATCGGAATAGTAGGCCAGGCCCAAAGCAACGGAGTCACCTAGTGCAG” was 49400 fluorescence intensity (a.u.). The same measure for “TTGTTCCTTTACAGTTTACAGTCATCTCTATTGTAGTATTCGGAGTCACCTAGTGCAG”: 4220 fluorescence intensity (a.u.); for “GAGAGAGTGTAGGTTGCCGATGACGTTCCAAATATTGATCCGGAGTCACCTAGTGCAG”: 4490 fluorescence intensity (a.u.). For “GCCTGTGGCCCACGCCGTCAGTGGGAGTGGCGGTGTCGGGCGGAGTCACCTAGTGCAG”, the binding signal is 3960 fluorescence intensity (a.u.).
